CHT PAM – allosterically activates the human high affinity choline transporter; CHT-expressing cells, membrane potential dye, choline EC20; stronger effect = higher value; LV-AA mutant CHT in HEK293 cells; B-score at 10 µM; 310,000 tested, 0.49% active; AID 488977;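 active = initial fluorescence not abnormally high and integrated response B-score, plate-corrected, over 3 SD above library mean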
Target sequence (Q9GZV3 whole entry, looked up): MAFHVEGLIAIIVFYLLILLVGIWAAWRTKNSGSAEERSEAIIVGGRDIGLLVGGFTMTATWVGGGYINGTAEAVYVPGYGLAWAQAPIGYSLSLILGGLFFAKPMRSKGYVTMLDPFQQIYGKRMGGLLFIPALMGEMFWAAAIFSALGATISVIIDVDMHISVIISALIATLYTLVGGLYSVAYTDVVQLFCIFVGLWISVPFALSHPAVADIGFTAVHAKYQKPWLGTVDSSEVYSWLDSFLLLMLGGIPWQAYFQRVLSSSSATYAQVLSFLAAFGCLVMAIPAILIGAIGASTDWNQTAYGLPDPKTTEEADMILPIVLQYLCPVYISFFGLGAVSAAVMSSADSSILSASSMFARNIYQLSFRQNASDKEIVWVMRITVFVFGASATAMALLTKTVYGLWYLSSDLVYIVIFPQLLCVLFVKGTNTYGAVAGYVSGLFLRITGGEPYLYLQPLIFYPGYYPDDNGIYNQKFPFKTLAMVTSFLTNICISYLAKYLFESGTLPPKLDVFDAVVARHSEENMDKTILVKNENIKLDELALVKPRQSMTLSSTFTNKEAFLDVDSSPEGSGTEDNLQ
Mot1-301 SUMO – blocks SUMOylation pathway, rescuing yeast Mot1-301 growth; S. cerevisiae Mot1-301 growth rescue, ATP luminescence, 38.5C; percent above DMSO median, 100 means doubled; growth rescue, % at 18.8 µM; 320,000 tested, 1% active;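 active = every valid replicate shows activation above 250% relative to neutral control wells; inactive = the rest, any valid replicate at or below 250%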;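 also: OY570 slx delta 5 strain wells were the positive control but not used for scaling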
MEKK3 PB1 HTS – modulators (inhibitors or enhancers) of MEK5 binding to human MEKK3 PB1 domain. Q99759. bead-based flow cytometry, Alexa488-MEK5 binding to MEKK3; actives lie on both sides; 0 = blocked by unlabeled MEK5, 100 = vehicle. binding response (% of control), % at 10 µM. 290,000 tested, 1.4% active;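 active = binding response more than 3 SD above or below the average of its plate-row segment, actives on both sides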;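 also: Alexa488 bead fluorescence after subtracting the streptavidin-only scavenger bead signal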
MEKK2wt PB1 HTS – raises or lowers MEK5 binding to wildtype human MEKK2 PB1 domain; Q9Y2U5; bead flow cytometry, Alexa488-MEK5 binding to MEKK2 WT; actives lie on both sides; binding response (% of control), % at 10 µM; 290,000 tested, 1.1% active; in the data active = binding response below about 67% or above about 130%
CHT block – inhibits the human high affinity choline transporter; Q9GZV3; CHT-expressing cells, membrane potential dye, choline response; stronger effect = lower value; B-score at 10 µM; 310,000 tested, 0.86% active; AID 488975;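 active = B-score over 3 SD under the library average, and starting fluorescence ratio not unusually high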;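 also: choline stimulus applied at its EC90 after an EC20 pre-addition; B-score computed on integrated fluorescence ratio after choline addition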
MEKK2 mut-MEK5 – signal of MEK5 binding to mutant human MEKK2 PB1 domain; bead flow cytometry, Alexa488-MEK5 binding to MEKK2 mutant; 290,000 tested, 0.35% active; percent response, % at 10 µM; in the data active = percent response above about 24%, passing the limit was not always enough
Mot1 SUMO dose – SUMO pathway inhibitors in yeast Mot1-301 growth. growth activity, percent, % at 42 µM. 2,300 tested, under 10 active. shares compounds with Mot1-301 SUMO. AID 493004. S. cerevisiae Mot1-301 galactose growth, ATP luminescence, 24 h; -100 = growth of slx-deleted rescue strain;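 active = Signal drops as the depositor expects, and the fitted half-maximal dose is no more than ten times the top valid tested dose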;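 also: more negative values mean stronger growth rescue toward the control strain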
CHT block conf – human CHT inhibition, confirmatory screen. CHT-expressing cells, choline membrane potential dye; LV-to-AA substituted CHT, HEK293 cells. CHT activity remaining % of control (stronger effect = lower value), % at 10 µM. shares compounds with CHT block. AID 493221. 2,400 tested, 70% active;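 active = choline transporter activity left, mean of duplicates at 10 µM, below buffer-only control mean minus 3 SD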;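 also: depolarization triggered by choline at its EC90 following an EC20 pre-addition; 0% = hemicholinium-3 full block and 100% = buffer-only control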
HEK293 CHT ctr – counter-screen for CHT inhibitors: effect in parental HEK293 cells; shares compounds with CHT block; membrane potential dye, choline response; active = decrease or increase beyond buffer ±3SD; membrane potential ratio readout (active if shifted either direction beyond buffer ±3SD; no single direction) at 10 µM; 2,400 tested, 4% active;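 also: parental cells lack the transporter so any hit is non-specific; ratio is peak minus trough fluorescence over baseline after EC90 choline challenge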
CHT act confirm – human CHT activation, confirmatory screen; CHT-expressing cells, membrane potential dye fluorescence (FDSS); % of choline EC20–EC90 response window; HEK293 expressing CHT LV-AA mutant; choline added at its EC20; 2,500 tested, 91% active; AID 504833; activation, % at 10 µM; shares compounds with CHT PAM;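 active = primary screen active, with duplicate mean activation above negative control mean plus 3 SD, cut at about 11% in these data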
HEK293 MP dye – activity in parental HEK293 cells lacking CHT. AID 623908. membrane potential dye fluorescence (FDSS); measured after EC20 choline addition. shares compounds with CHT PAM. ratio readout change at 10 µM, hits read low. 2,500 tested, 62% active;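 active = duplicate-averaged ratio beyond 3 SD from buffer wells, up or down, though filed actives are nearly all decreases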
Active calls of the source: *; i = inactive; . = not tested or not shown; + = active, no number; [ ] = dose if it differs, or a comment. In the library only some 4.1% were active in any assay of this set; here they are far more common.

SMILES	CHT PAM	Mot1-301 SUMO	MEKK3 PB1 HTS	MEKK2wt PB1 HTS	CHT block	MEKK2 mut-MEK5	Mot1 SUMO dose	CHT block conf	HEK293 CHT ctr	others
CN1CCCCC1=NCCCn1cnc2c1c(=O)n(C)c(=O)n2C	7.16*	601.9*	100.0	102.0	i	4.0	0.5	.	.	CHT act confirm=46.7*;HEK293 MP dye=-49.4*
O=C(Nc1ccc2c(c1)OCO2)c1cccc(S(=O)(=O)N2CCCC2)c1	i	-14.8	99.0	98.0	i	4.0	.	.	.
O=C(c1ccccc1)N1CCSC1=S	i	2.6	103.0	97.0	i	-3.0	.	.	.
O=C(COc1ccccc1)Nc1ccc(OC(F)(F)C(F)F)c(NC(=O)COc2ccccc2)c1	i	961.0*	104.0	102.0	i	-1.0	0.4	.	.
COCC(=O)n1nc(-c2ccc(C)cc2)nc1NCc1ccc(F)cc1	.	.	98.0	101.0	.	-2.0	.	.	.
C/C=C/C(=O)N1CC2(CC(c3cccc(NC(=O)CCCCC)c3)=NO2)C[C@H]1C(N)=O (some centres not stated)	.	.	89.0	91.0	.	5.0	.	.	.
CCOc1cccc2sc(N(CCCN(C)C)C(=O)c3ccc(S(=O)(=O)N(C)c4ccccc4)cc3)nc12	i	-4.6	105.0	127.0	-5.45*	-6.0	.	i	i
CCN1CCN(C(=O)c2ccc3nc(-c4ccccc4)c(-c4ccccc4)nc3c2)CC1	i	474.1*	99.0	97.0	-7.02*	2.0	-0.2	22.0%*	i
COc1ccc(C(=O)NCC(=O)OCC(=O)Nc2cc(OC)ccc2OC)cc1	i	9.7	99.0	98.0	i	2.0	.	.	.
CCCc1nnc(NC(=O)c2cn(CC)c3cc(N4CCN(C)CC4)c(F)cc3c2=O)s1	i	644.0*	89.0	95.0	-5.2*	-12.0	-0.1[21 µM]	i	i
CCOC(=O)N1CCN(C/C(Cl)=C/c2ccccc2)CC1	i	3.5	100.0	102.0	i	2.0	.	.	.
CC(C)[C@H](CO)N(Cc1cccc(F)c1)c1nc(Nc2cccc(Cl)c2)c2ncn(C(C)C)c2n1	i	2.6	97.0	107.0	i	8.0	.	.	.
COc1ccc(-c2cc(=O)c3cc(O)ccc3o2)cc1	i	553.6*	94.0	91.0	-7.28*	2.0	-0.4	41.1%*	i
Cc1sc2nc(CN3CCCC3)nc(NCc3ccncc3)c2c1C	6.32*	802.0*	111.0	109.0	i	2.0	-0.1	.	.	CHT act confirm=32.5*;HEK293 MP dye=-34*
Cc1ccc(S(=O)(=O)NCC(=O)OCC(=O)c2cccs2)cc1	i	-6.1	102.0	103.0	i	0.0	.	.	.
Cn1cc(S(=O)(=O)N2CCOCC2)cc1C(=O)O	.	11.9	.	.	.	.	.	.	.
COc1ccccc1NC(=O)c1ccc(C)c(S(=O)(=O)N2CCCCC2)c1	i	1.0	102.0	97.0	i	1.0	.	.	.
Cc1cc(=O)oc2c3c(cc(OCC(=O)NCCN4CCOCC4)c12)OC(C)(C)CC3	i	5.5	98.0	100.0	i	-2.0	.	.	.
Cc1ccc(N2CCN(C(=S)Nc3ccccc3C)CC2)cc1	i	12.6	97.0	99.0	i	3.0	.	.	.
COc1ccccc1C(C)NC(=O)c1cc(=O)[nH]c2ccccc12 (configuration not stated)	i	0.6	102.0	100.0	i	-4.0	.	.	.
Oc1c(Br)cc(Cl)cc1C=Nc1ccccc1Br	i	634.4*	103.0	99.0	-7.12*	-1.0	1.0	67.6%*	i
COc1ccc(C2C3=C(CC(C)(C)CC3=O)Nc3n[nH]c(C)c32)cc1 (configuration not stated)	i	365.2*	100.0	96.0	-7.56*	10.0	-0.1	i	i
CN(C)CCCN(C(=O)c1ccco1)c1nc2cc3c(cc2s1)OCO3	i	2.4	102.0	109.0	i	5.0	.	.	.
CCC(CO)Oc1cc(NCc2ccccc2Cl)c2ncn(C(C)C)c2c1 (configuration not stated)	.	-2.1	.	.	.	.	.	.	.
Cc1sc(NC(=O)c2ccco2)nc1-c1ccccc1	i	11.3	100.0	103.0	-9.22*	6.0	.	53.2%*	i
SMILES	CHT PAM	Mot1-301 SUMO	MEKK3 PB1 HTS	MEKK2wt PB1 HTS	CHT block	MEKK2 mut-MEK5	Mot1 SUMO dose	CHT block conf	HEK293 CHT ctr	others
CC(C)CS(=O)(=O)C1=NSC2=NC(=O)/C(=C\c3ccc(OC(=O)c4ccco4)cc3)C(=N)N21	i	-5.4	95.0	90.0	-6.91*	-8.0	.	64.9%*	i
Cc1cccc(NC(=O)/C(C#N)=C\c2ccc(C(=O)O)cc2)c1	i	-24.7	93.0	89.0	-6.62*	-14.0	.	i	i
Cc1csc(=N)n1CC(=O)N1CCc2ccccc21	i	1.2	101.0	106.0	-9.58*	1.0	.	21.3%*	i
CCC(C)(C)n1nnnc1C(C(C)C)N1CCSCC1 (configuration not stated)	i	-17.7	100.0	98.0	i	0.0	.	.	.	CHT act confirm=0.7;HEK293 MP dye=i
Cc1ccc2cccc(OCc3nnc(SCC(=O)O)n3C)c2n1	i	+	104.0	105.0	i	2.0	0.2	.	.	CHT act confirm=50.7*;HEK293 MP dye=-53.2*
CCc1c(C)nc(N2CCN(c3ccccc3F)CC2)[nH]c1=O	i	8.2	93.0	95.0	i	-2.0	.	.	.
O=C1C=C(c2ccc3c(c2)oc2ccccc23)C[C@@H](c2ccc3c(c2)OCO3)C1	.	14.4	.	.	.	.	.	.	.
Cc1ccc(-n2c(C)cc(C(=O)COC(=O)C3=NNC(=O)CC3)c2C)cc1	i	5.2	98.0	99.0	-6.49*	-4.0	.	17.6%*	-11.7*

Screening data: PubChem, several laboratories
